Compounds with a hit are over-represented: about 5.1% of the library has one in this group of screens.
CRFBP-R2 block – antagonists of CRF-BP/CRF-R2 complex, primary screen, cell-based, HEK293, calcium dye fluorescence, uHTS; inhibition, % at 11.8 µM; CRF-induced calcium fluorescence; actives 0.59% (n = 350,000);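 active = inhibition of the ligand-induced calcium signal above about 50% at the single tested concentration, limit read from the data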
GRIN3A LBD mod – binders of NR3A ligand-binding domain, primary screen, biophysical, differential scanning fluorimetry, uHTS | Glutamate receptor ionotropic, NMDA 3A (GRIN3A) ligand-binding domain | NR3A LBD differential scanning fluorimetry, Tm shift; 0% = protein alone, 100% = glycine-bound protein | Tm shift relative to glycine control, % at 25 µM | actives 2.5% (n = 340,000) | AID 1259313, 2017;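 active = melting temperature shift of at least 10% of the positive control shift, at one fixed dose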
ANO1 block – TMEM16A chloride channel inhibitors, primary screen, cell-based, HTS. Anoctamin-1 (Mus musculus), Q8BHY3. HEK293 TMEM16A/YFP iodide influx fluorescence, ionomycin. normalized B-score (activity score, 25-100; higher = stronger inhibition) at 10 µM. actives 1.2% (n = 310,000). AID 588511, 2011;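 active = ratio plate-corrected score three or more library SD toward inhibition, starting fluorescence score within five deviations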;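 also: score derived from kinetic fluorescence span divided by baseline fluorescence per well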
MPTP inh – mitochondrial permeability transition pore inhibitors, primary screen, biochemical, isolated mouse mitochondria, absorbance; Ca2+ swelling absorbance, 30 min; inhibition, % at 10 µM; actives 1.4% (n = 360,000); AID 602449, 2012;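 active = inhibition of 50% or more, scaled per plate between neutral and stimulator controls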;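 also: 0% = DMSO wells given calcium and 100% = 1 mM EGTA wells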
ANO1 activ – TMEM16A chloride channel activators or potentiators, primary screen, cell-based, HTS. Anoctamin-1 (Mus musculus), Q8BHY3. HEK293 TMEM16A/YFP-H148Q/I152L, iodide quench fluorescence; hits give low values. B-score at 10 µM. actives 0.3% (n = 340,000);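 active = fluorescence-ratio B-score plate-corrected deviation score at least 3 library SD below zero, with starting fluorescence score within 5 deviations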;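 also: channel opened by trigger with iodide after compound preincubation; score built on the fluorescence ratio of max minus min over baseline; more negative score means more quench and so TMEM16A activation or potentiation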
CRFBP-R2 agonist – agonists of CRF-BP/CRF-R2 complex, primary screen, cell-based, HEK293, calcium dye fluorescence, uHTS; CRF-binding protein / CRF receptor 2 complex (human); calcium dye fluorescence (FLIPR); percent of saturating CRF peptide response; activation, % at 13.2 µM; actives 0.46% (n = 350,000); AID 588473, 2011;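 active = activation of at least 50%, plus an integration ratio under a set limit after plate pattern correction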;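 also: plate controls were neutral control wells without compound for no effect and CRF at EC100 for full effect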
TMEM16A reconf – TMEM16A chloride channel inhibitors, confirmation, cell-based, re-confirmation; shares compounds with ANO1 block; HEK293 TMEM16A/YFP-H148Q, iodide quench fluorescence; ionomycin added to raise cell calcium; inhibition, % at 10 µM; actives 39% (n = 2,300); AID 652189, 2013;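 active = mean duplicate percent inhibition, scaled so buffer wells are 0 and the reference blocker 100, over three buffer SD above buffer mean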
TMEM16A Ca cntr – calcium mobilization in TMEM16A/YFP HEK293 cells, confirmation, counter-screen for TMEM16A inhibitor project; Fluo4 calcium mobilization; calcium response (% of ionomycin), % at 10 µM; AID 652231, 2013; shares compounds with ANO1 block; actives 2% (n = 2,300);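 active = duplicate-averaged calcium signal over 20% of the ionomycin maximum, relative to buffer baseline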;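 also: each well's signal is peak minus trough fluorescence divided by its pre-addition baseline; 0% = buffer wells and 100% = ionomycin wells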
YFP-HEK293 quench – iodide YFP quench changes in parental YFP-HEK293, counter-screen for TMEM16A inhibitor project, cell-based | ionomycin | shares compounds with ANO1 block | YFP ratio F(max-min)/F0 at 10 µM | 2,300 tested, under 10 active;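 active = yellow fluorescent protein signal ratio exceeding the buffer control mean by over 5 SD of those controls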;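 also: ratio is mean of duplicate wells from kinetic YFP trace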
ClC-1 inh – ClC-1 chloride channel inhibition, selectivity assay for TMEM16A inhibitor project, cell-based, voltage-dependent ClC-1. AID 652236, 2013. 2,300 tested, under 10 active. ratio percent, % at 10 µM. shares compounds with ANO1 block. CHO ClC-1-YFP, iodide influx fluorescence quench; iodide control reads 0, buffer control 100;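 active = duplicate-mean ratio percent above the mean of iodide-only control wells, which defines zero, plus 5 of their SD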;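 also: higher percent means stronger block of ClC-1 iodide influx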
Target sequence (P35524 whole entry, looked up): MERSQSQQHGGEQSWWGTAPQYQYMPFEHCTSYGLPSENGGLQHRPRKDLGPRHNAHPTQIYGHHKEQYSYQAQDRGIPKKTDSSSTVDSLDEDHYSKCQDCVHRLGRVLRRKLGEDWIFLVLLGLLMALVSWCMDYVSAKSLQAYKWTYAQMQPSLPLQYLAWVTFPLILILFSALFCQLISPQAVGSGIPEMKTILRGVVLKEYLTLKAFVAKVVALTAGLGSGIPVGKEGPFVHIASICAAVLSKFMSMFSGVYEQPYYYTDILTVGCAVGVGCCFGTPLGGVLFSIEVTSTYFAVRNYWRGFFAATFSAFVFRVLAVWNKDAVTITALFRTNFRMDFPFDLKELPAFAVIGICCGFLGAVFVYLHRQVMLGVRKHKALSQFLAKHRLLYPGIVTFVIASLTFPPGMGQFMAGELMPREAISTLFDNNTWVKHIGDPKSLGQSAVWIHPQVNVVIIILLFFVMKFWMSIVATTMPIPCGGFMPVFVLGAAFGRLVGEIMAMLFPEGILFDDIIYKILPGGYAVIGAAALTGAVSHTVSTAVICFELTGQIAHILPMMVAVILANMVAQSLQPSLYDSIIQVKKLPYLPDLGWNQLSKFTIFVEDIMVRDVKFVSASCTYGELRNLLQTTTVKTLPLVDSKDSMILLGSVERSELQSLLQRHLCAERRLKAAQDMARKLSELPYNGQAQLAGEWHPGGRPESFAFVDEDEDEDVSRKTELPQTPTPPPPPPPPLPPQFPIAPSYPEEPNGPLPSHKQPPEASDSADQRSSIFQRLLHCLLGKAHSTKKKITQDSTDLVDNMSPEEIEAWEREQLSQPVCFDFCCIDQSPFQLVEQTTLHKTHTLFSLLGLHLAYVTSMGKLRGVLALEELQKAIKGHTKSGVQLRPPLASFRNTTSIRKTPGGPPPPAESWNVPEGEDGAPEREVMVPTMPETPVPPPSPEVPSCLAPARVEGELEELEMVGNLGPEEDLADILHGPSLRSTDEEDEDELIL
Active calls of the source: *; i = inactive; · = no result shown.

SMILES	CRFBP-R2 block	GRIN3A LBD mod	ANO1 block	MPTP inh	ANO1 activ	CRFBP-R2 agonist	TMEM16A reconf	TMEM16A Ca cntr	YFP-HEK293 quench	ClC-1 inh
CN(C)c1cccc(C(=O)OCC(=O)Nc2ccccc2-c2ccccc2)c1	8	2	i	14	i	1	·	·	·	·
COc1ccc(/C=N/NC(=O)c2ccoc2C)cc1COc1c(C)cccc1C	13	-3	i	0	i	-1	i	i	-1.2	-18
COc1ccccc1NC(=O)CN1CCN(CC(=O)Nc2ccc(S(N)(=O)=O)cc2)CC1	11	-2	i	-1	i	-2	i	i	-0.9	-7
COCCN(C(=O)CCC(=O)Nc1nccs1)C(C(=O)NC(C)(C)C)c1ccc(F)cc1 (configuration not stated)	-6	0	100*	-4	i	-1	i	i	-1.1	0
Cc1c(C(=O)NN)[nH]c2ccc([N+](=O)[O-])cc12	9	5	i	2	i	-1	·	·	·	·
COc1cc(CC(=O)OCC(=O)Nc2ccc(Cl)c(S(=O)(=O)N(C)C)c2)cc(OC)c1OC	-3	0	i	10	i	-1	·	·	·	·
O=S(=O)(c1ccccc1)N1CCN=C1SCc1ccc(Cl)cc1	10	0	25*	2	i	0	i	i	-0.89	-11
O=C(N/N=C/c1ccc[nH]1)c1ccc(O)cc1	7	-12	i	0	i	0	·	·	·	·
CC(=O)n1c(-c2ccccc2)c(CO)c2ccccc21	3	1	i	-1	i	-1	·	·	·	·
CN(Cc1nc(-c2cccnc2)no1)S(=O)(=O)c1ccccc1	-1	0	i	0	i	0	·	·	·	·
O=C(CSc1nnc2scc(-c3ccccc3)n12)c1ccc2c(c1)OCCO2	28	1	i	-1	i	-1	·	·	·	·
O=C(Nc1nc2ccccc2[nH]1)C1CCCO1 (configuration not stated)	4	4	i	0	i	-4	·	·	·	·
O=C(CN1C(=O)C2CCCCC2C1=O)Nc1cc([N+](=O)[O-])ccc1F (configuration not stated)	-4	1	·	-2	i	-1	·	·	·	·
CCSc1nnc(NC(=O)CSc2nccn2-c2cccc(C)c2C)s1	12	3	25*	·	·	-2	i	i	-0.98	-12
CC(C)(CNC(=O)c1ccc([N+](=O)[O-])c(Cl)c1)CNC(=O)c1ccc([N+](=O)[O-])c(Cl)c1	7	3	100*	1	i	1	i	i	-0.82	-16
CCC(=O)NCCc1nc2cc(NC(=O)c3cccc([N+](=O)[O-])c3)ccc2n1C	7	-1	i	8	i	-2	·	·	·	·
O=C(C1COc2ccccc2O1)N1CCN(Cc2ccc3c(c2)OCO3)CC1 (configuration not stated)	11	-1	25*	-1	i	-7	i	i	-0.95	-6
COc1cccc(CNc2nc3ccccc3n2CCN2CCCCC2)c1OC	-1	2	25*	0	i	2	i	i	-0.99	-16
CCOC(=O)c1ccc(NC(=O)NCc2ccccc2)cc1	-1	-29	i	28	i	0	·	·	·	·
CC(C)c1cc(C(=O)N2CCCC(CCC(=O)NCc3ccccc3F)C2)n(C)n1 (configuration not stated)	-2	1	100*	-1	i	1	i	i	-1.1	-16
COc1ccc2[nH]cc(/C=N/NS(=O)(=O)c3ccc(C)cc3)c2c1	9	25*	25*	34	i	-1	28%*	i	-0.94	-16
CN(C)c1ccnc(SCc2ccccc2Cl)c1C#N	-58	1	25*	2	i	7	i	i	-0.84	-8
CN(CC(=O)Nc1ccc(Cl)c(C(F)(F)F)c1)C(=O)Cc1n[nH]c(=O)c2ccccc12	3	-4	100*	9	i	0	26%*	i	-0.89	3
CCc1ccc(CNn2cnnc2SCC(=O)NC(C)(C)C)cc1	4	0	100*	2	i	-2	i	i	-1.1	-10
CCCC(CCC)C(=O)Nc1c[nH]c(=O)[nH]c1=O	23	3	100*	-2	i	-3	i	i	-0.99	-22
CC(=O)Nc1cccc(NC(=O)CSc2ncc(-c3ccc(Cl)cc3)n2Cc2ccco2)c1	8	-4	100*	1	i	1	32%*	i	-0.96	-16
O=[N+]([O-])c1ccc(-c2nnc(-c3ccccc3)c(N3CCOCC3)n2)cc1	36	2	i	0	i	1	i	i	-1.2	-14
O=C(CCCN1C(=O)c2ccccc2C1=O)N1CCc2ccccc2C1	11	1	25*	2	i	-1	i	i	-1.1	-4
COc1ccccc1CN(C)C[C@H]1OCc2cnnn2CCCC(=O)N([C@@H](C)CO)C[C@@H]1C	0	·	·	-1	·	-1	·	·	·	·

Screens (PubChem)
